The campaign covered roughly 290,000 compounds. About 3,200 (1.1%) were called active. The entries come from a sample that favours actives as a whole. Unmarked numbers belong to inactive results. Rule as the data show it: active = inhibition above about 60%; inactive = the rest.
What follows are compounds tested against Phosphoethanolamine/phosphocholine phosphatase (Homo sapiens) (UniProt Q8TCT1) (assay: PubChem AID 1565). Settings: recombinant PHOSPHO1, absorbance phosphatase assay; at 13.3 µM; active compounds read high.
Phosphoethanolamine/phosphocholine phosphatase (Homo sapiens), sequence (Q8TCT1 whole entry, looked up): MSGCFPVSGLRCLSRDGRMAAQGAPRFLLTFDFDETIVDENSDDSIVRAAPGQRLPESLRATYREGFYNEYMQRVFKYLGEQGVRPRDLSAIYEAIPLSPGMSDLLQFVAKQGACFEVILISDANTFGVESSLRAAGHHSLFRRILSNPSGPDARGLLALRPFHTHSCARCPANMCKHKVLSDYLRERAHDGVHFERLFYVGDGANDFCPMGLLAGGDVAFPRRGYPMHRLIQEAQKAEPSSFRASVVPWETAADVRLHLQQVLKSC

Row | SMILES | inhibition
1 | CC1CCN(C(=S)NC(=O)c2ccccc2Br)CC1 | 17.4%
2 | COc1cc(/C=C2\SC(=S)N(Nc3ncc(C(F)(F)F)cc3Cl)C2=O)cc(OC)c1OC | 71.2% (active)
3 | Cc1c(Cc2ccccc2)c(=O)oc2cc(OCC(N)=O)ccc12 | 61.5% (active)
4 | O=C(N/N=C/c1ccc(Cl)c(Cl)c1)c1ccc2nc[nH]c2c1 | 29.8%
5 | Cc1cccc(C(=O)N2CCCN(C(=O)c3cccc(C)c3)CC2)c1 | 8.5%
6 | Cc1ccc(NC(=S)N/N=C2/CCCc3c(C)cc(C)cc32)cc1 | 85.8% (active)
7 | CC1Sc2ccc(S(=O)(=O)CCC(=O)NCc3ccccc3Cl)cc2NC1=O (stereo not drawn) | -22.3%
8 | CCc1ccc(OCC2c3cc(OC)c(OC)cc3CCN2C(C)=O)cc1 (stereo not drawn) | 42%
9 | CCc1ccc(-c2cc3c(=O)n(CC(=O)NCCCN4CCN(Cc5ccccc5)CC4)nc(C)n3n2)cc1 | 26.1%
10 | COc1ccc(CN(C)C(=O)c2cc(-c3ccc(C)cc3C)nc3ccccc23)c(OC)c1OC | 31.9%
11 | OCCN1CCN(C(=S)c2ccc(-c3ccccc3)cc2)CC1 | 71.4% (active)
12 | Cn1c(Cn2nnc3ccccc32)nnc1SCC(=O)c1ccccc1F | 68.8% (active)
13 | O=C(CC(c1ccccc1)c1ccccc1)NCC(O)c1ccc([N+](=O)[O-])cc1 (stereo not drawn) | 12%
14 | CCCCNC(=O)CN1C(=O)NC(Cc2ccccc2)(Cc2ccccc2)C1=O | 35%
15 | CCCCn1c(=S)[nH]c2cc(S(=O)(=O)N3CCCCC3)ccc21 | 99.7% (active)
16 | O=C(CSc1nnc(CNC(=O)c2ccc(F)cc2)o1)Nc1ccc2c(c1)OCO2 | -23.1%
17 | Cc1nn(C)c(C)c1C(C)NC(=O)c1ccc(OC2CCN(Cc3ccccn3)CC2)cc1 (stereo not drawn) | 18.5%
18 | S=c1[nH]nc(COc2ccccc2)n1-c1ccccc1 | -11.2%
19 | Cc1ccc(NC(=O)C2CCN(S(=O)(=O)c3ccc4c(c3)NC(=O)CO4)CC2)cc1C | 26.1%
20 | CCn1cc(CN2CCC(n3nccc3NC(=O)CCCc3ccccc3)CC2)c(C)n1 | 29%
21 | CCc1cccc(C)c1NS(=O)(=O)c1cc(Br)cnc1N | 35.5%
22 | O=C(Nc1nccs1)C1CCCN1S(=O)(=O)c1cccc2cccnc12 (stereo not drawn) | 2.7%
23 | COc1cc2[nH]c(=S)n(CCN3CCCCC3C)c(=O)c2cc1OC (stereo not drawn) | 24.2%
24 | CC1CCCCC1NC(=O)CSc1nnc(N)s1 (stereo not drawn) | -3.4%

Row | SMILES | inhibition
25 | Cc1cc(NC(=O)CSc2nc3c(cc2C#N)CCCCC3)no1 | 56%
26 | COc1cccc(/C=N/Nc2ncc(C(F)(F)F)cc2Cl)c1O | -8.9%
27 | C/C(=C\c1ccccc1)C1NC(=O)c2c(sc3c2CCCC3)N1 (stereo not drawn) | 12.2%
28 | Cc1cc(N2CCN(S(=O)(=O)c3ccc(C)c(C)c3)CC2)c2ccccc2n1 | -5.3%
29 | C/C(=N\Nc1nc(Nc2ccccc2)nc(N2CCOCC2)n1)c1cccs1 | 24.8%
30 | Cc1ccc(NC(=O)C2CCCN2S(=O)(=O)c2cccc3cccnc23)c(C)c1 (stereo not drawn) | 70.1% (active)
31 | CSCCC(NC(=O)c1cc([N+](=O)[O-])cc([N+](=O)[O-])c1)c1nc2ccccc2[nH]1 (stereo not drawn) | -8.6%
32 | CCCNC(=O)CCn1nc(-c2ccccc2)c2ccccc2c1=O | 19.9%
33 | O=C(Nc1cn(-c2ccccc2)nc1-c1ccccc1)c1ccccc1 | -2.5%
34 | COc1cc(CN2CCC(n3nccc3NC(=O)CCCc3ccccc3)CC2)ccc1O | -5%
35 | COc1ccc(N2CCN(Cc3nnc(-c4ccccc4)o3)CC2)cc1 | -23.5%
36 | CCCCn1c(=S)[nH]c2ccccc2c1=O | -12.1%
37 | COc1ccc(C(=O)C2CCCN(C(=O)c3ccc(OC)o3)C2)c(C)c1 (stereo not drawn) | -0.6%
38 | COc1ccc(OC)c(NC(=O)Cc2cccs2)c1 | 3.8%
39 | COc1cc(Cl)c(C)cc1NC(=O)CSc1nnc(-c2cccnc2)n1Cc1ccco1 | 28.9%
40 | CC(C)(C)c1ccc(/C=C/C(=O)NCCCn2ccnc2)cc1 | 33.7%
41 | CC(C)[C@H](NC(=O)N1CCn2c1nc1ccccc12)C(=O)NC1CC1 | 46.9%
42 | COc1ccccc1OCCOc1ccc(/C=C2\C(=N)N3N=C(C)SC3=NC2=O)cc1 | 19.1%
43 | CCCNC(=O)C(=O)Nc1cc2c3c(c1)CCC(=O)N3CCC2 | 54.7%
44 | Cn1c(SCC(=O)N2CCCC2)nnc1-c1ccc2c(c1)OCO2 | 35%
45 | Cc1c2cnn(CC(=O)NCc3ccccn3)c(=O)c2c(C)n1Cc1ccc(Cl)cc1 | -9%
46 | CC(=O)c1cc(C#N)c(SCC(=O)C(C)(C)C)nc1C | 75.8% (active)
47 | O=C(O)c1[nH]c2ccccc2c1C(c1cccc(O)c1)c1c(C(=O)O)[nH]c2ccccc12 | 14.1%
48 | Cn1c(SCc2ccc(F)cc2)nnc1-c1ccncc1 | 35.1%

Row | SMILES | inhibition
49 | CCCc1cc(-c2n[nH]c(=S)n2Cc2ccccc2)cs1 | 82.7% (active)
50 | COc1ccc(-c2noc(CCCC(=O)NC3CCCC3)n2)cc1OC | 18.5%
51 | CCCCSc1nc2ccccc2[nH]1 | 11.7%
52 | CC(C)(C)c1ccc(SCCc2ccncc2)cc1 | 13.8%
53 | Cc1ccc(-c2cc(N)on2)cc1 | 1.1%
54 | CCOC(=O)c1c(NC(=O)CSc2nccc(=O)[nH]2)sc(C)c1C | 22.2%
55 | COCCNC(=O)NC(=O)COC(=O)C1(c2ccc(Cl)cc2)CC1 | 62.9% (active)
56 | Cn1c(CNC(=O)c2ccccc2F)nnc1SCc1ccc(F)cc1 | 15.9%
57 | Clc1cc(NC2CCCCC2)ncn1 | -10.9%
58 | CCCc1ccc(OCC(=O)NNC(=S)NC(=O)c2ccco2)cc1 | 96.9% (active)
59 | COc1ccc(C(=O)NNC(=S)NC(=O)c2ccccc2)cc1 | 19.1%
60 | CCc1nc2cccnc2n1-c1ccc(C(=O)O)cc1 | 35.1%
61 | N#Cc1ccccc1S(=O)(=O)N1CCN(C(=O)c2cc(-c3ccccc3)nn2-c2ccccc2)CC1 | 14.5%
62 | CCCC(C)NC(=O)C1CCN(C(=O)C2CC(=O)N(c3ccc(C)cc3)C2)CC1 (stereo not drawn) | 14.2%
63 | CCCc1nc(-c2cc3cc(C)ccc3[nH]c2=O)no1 | 76.8% (active)
64 | CCOC(=O)C1(CCOC)CCN(Cc2cc3ccccc3s2)CC1 | 3.1%
65 | O=C(NCc1ccc(Cl)cc1)NCc1ccc(Cl)cc1 | 42.1%
66 | Cc1sc2ncn(CC(=O)NCCCC(=O)NCc3ccc(F)cc3)c(=O)c2c1C | 31.9%
67 | COc1ccc(CN2CCC(n3nccc3NC(=O)CCCc3ccccc3)CC2)cc1C | 37.7%
68 | O=C1C(=O)N(CCN2CCOCC2)C(c2cccc(Cl)c2)/C1=C(/O)c1ccc2c(c1)OCO2 (stereo not drawn) | 24%
69 | COc1ccccc1-c1cnn2c(N3CCOCC3)cc(C)nc12 | 38.1%
70 | CCOc1ccccc1Nc1nnc(SCc2ccc(C(=O)OC)o2)s1 | 48.3%
71 | O=C1NC(c2ccncc2)Nc2sc3c(c21)CCCC3 (stereo not drawn) | 97.6% (active)
72 | CCN(CC)C(=O)c1sc2nc(-c3ccccc3)ccc2c1N | 21.4%

Row | SMILES | inhibition
73 | Cc1nn(CC(=O)NCCc2ccccc2)c(=O)c2cc3occc3n12 | -36.2%
74 | Cc1ccc(-c2n[nH]c(=S)n2/N=C/c2cc3c(cc2[N+](=O)[O-])OCO3)cc1 | 99.7% (active)
75 | O=C1CC(Sc2ncn[nH]2)C(=O)N1c1ccccc1 (stereo not drawn) | 97.9% (active)
76 | S=C(c1ccccc1)N1CCCC1 | 29%
77 | COc1ccc2cc(C(=O)C3CCCN(C(=O)c4sc(C)nc4C)C3)ccc2c1 (stereo not drawn) | 22.6%
78 | CSCCC(NC(=O)c1ccco1)C(=O)OCC(=O)Nc1ncc(Cl)c(C)c1Cl (stereo not drawn) | 63.8% (active)
79 | NC(=O)c1c(NC(=O)CSc2nnc(-c3ccco3)n2N)sc2c1CCCC2 | 103% (active)
80 | Oc1ccccc1CN1CCN(C(c2ccccc2)c2ccccc2)CC1 | 34.3%
81 | CS(=O)(=O)c1ccc(-c2nnn(CC(=O)Nc3ccc4c(c3)OCCO4)n2)cc1 | 11%
82 | Cc1ccc(C(=O)N(CC(=O)NC2CCCC2)c2ccc(F)cc2)s1 | 40.5%
83 | COC(=O)Cc1cnc(NC(=O)CSc2nc(C(C)C)cc(=O)[nH]2)s1 | 26.5%
84 | CC(=O)c1ccc(N2CCN(C(=O)CCNC(=O)Cn3ccc4ccccc4c3=O)CC2)cc1 | 39.1%
85 | Cc1ccc(NC(=O)CN(C)C(=O)COC(=O)C(C)(C)Oc2ccc(Cl)cc2)cc1 | 14.5%
86 | CSc1ccc(CNC(=O)c2ccc(NC(=O)C3=CSCCO3)cc2)cc1 | 69% (active)
87 | Cc1cc(C)n2nc(C(=O)NC(C)(C)C)nc2n1 | 27%
88 | CC1CCN(CC(O)COc2ccc(C(=O)c3ccccc3)cc2)CC1 (stereo not drawn) | 8.5%
89 | Cc1cccnc1CCNC(=O)C1CCC(=O)N(Cc2cccc(F)c2)C1 (stereo not drawn) | 24%
90 | Cc1ccc(OCc2cc(C(=O)N(C)CCn3ccnc3C)no2)cc1C | 25%
91 | CCc1ccc(-c2nc(SCC(=O)NC3CCCC3)n[nH]2)cc1 | 19.2%
92 | CCn1c(SCC(=O)c2ccc3ccccc3c2)nnc1-c1cccs1 | 17.7%
93 | Oc1c(C(c2ccco2)N2CCC3(CC2)OCCO3)sc2ncnn12 (stereo not drawn) | 95.9% (active)
